This is an account of results in PubChem BioAssay (Tox21).

Assay [1] in a line: qHTS assay to identify small molecule agonists of the hypoxia (HIF-1) signaling pathway - cell viability counter screen (AID 1224844; calls by dose curve; also: nearly all actives have a fitted effect of over 50% in size; also: potency is read from the fitted curve at half-maximal effect). An outline of the steps:
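HRE-bla ME-180 cells in medium with 0.5% dialyzed FBS were preincubated 5 hrs at 37C, exposed to compounds for 17 hrs, then viability was read as CellTiter-Glo luminescence after 30 min at room temperature, in the reporter wells.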
(In qHTS, concentration-response curves come from the screen itself.)

A short description of assay [2]: qHTS assay to identify small molecule agonists of H2AX (AID 1224845; active = well fitted activation curve with a large enough effect in the signal ratio in the repeat runs, not every such curve was filed as active; the % refers to the signal ratio). The gist of the method: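 Wild-type CHO-K1 cells, plated overnight, exposed 3hr at 37C to 15 concentrations (0.76% DMSO final). Lysed, then HTRF anti-pH2AX (S139) cryptate and anti-H2AX-d2 antibodies, 24 hr room temperature; 665/620 nm emission read.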
The nature of assay [3]: qHTS assay to identify small molecule agonists of the hypoxia (HIF-1) signaling pathway (AID 1224846; active = well fitted activation curve with a large enough effect in the signal ratio in the repeat runs, not every such curve was filed as active; the % refers to the signal ratio). The gist of the method:
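HRE-bla ME-180 cells (beta-lactamase reporter under hypoxia response element) were plated at 2,000 cells/well in medium with 0.5% dialyzed FBS, rested 5 hrs, then given compounds in DMSO for 17 hrs at 37C, 5% CO2. Reporter induction was read with CCF4-AM FRET substrate.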

The nature of assay [4]: qHTS assay to identify small molecule agonists of H2AX - cell viability counter screen (AID 1224847; calls by dose curve; also: top concentration of the series differs between compounds; nearly all actives have a fitted effect of over 30% in size). An outline of the steps: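 After overnight plating of 1000 CHO-K1 cells per well, a 15-concentration compound series was applied for 3 hr at 37C. Luminescence from CellTiter-Glo, read following 30 min at room temperature, reflected cell viability.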
The nature of assay [5]: qHTS assay to identify small molecule agonists of the estrogen related receptor (ERR) signaling pathway from Tox21 library (AID 1224849; calls by dose curve; also: nearly all actives have a fitted effect of over 15% in size). Conditions: ERR reporter cell line, ONE-Glo luciferase, 18 h. The gist of the method: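 ERR reporter cell line (NTP) seeded, rested 6 h at 37 C/5% CO2, then pinned with Tox21 compounds in DMSO. After 18 h at 37 C, ONE-Glo luciferase luminescence was read following 30 min at room temperature.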

Assay [6] in a line: qHTS RealTime-Glo MT Cell Viability Assay in HepG2 cells - 24 hour (AID 1224867). Also: nearly all actives have a fitted effect of over 50% in size. Also: potency is read from the fitted curve at half-maximal effect. An outline of the steps: (§1)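 HepG2 cells (600/well) were dispensed with RealTime-Glo reagents, incubated 5 h at 37 °C, then treated with compounds in DMSO for up to 40 h. Nonlytic NanoLuc luminescence reflecting viable cells was read at each stated time point.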
The nature of assay [7]: qHTS RealTime-Glo MT Cell Viability Assay in HEK293 cells - 32 hour (AID 1224868). Also: nearly all actives have a fitted effect of over 50% in size. Also: potency is read from the fitted curve at half-maximal effect. An outline of the steps: (§2)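 HEK293 cells seeded with NanoLuc/prosubstrate reagent, rested 5 h at 37 C, then dosed and kept at 37 C up to 40 h. Nonlytic real-time luminescence from viable cells read at 0, 8, 16, 24, 32 and 40 h.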
The nature of assay [8]: A CellTox Green Cytotoxicity Assay to monitor cytotoxicity in HEK293 cells - 0 hour (AID 1224869). Also: nearly all actives have a fitted effect of over 50% in size. The gist of the method: (§3)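 HEK293 cells premixed with CellTox Green dye were seeded at 600 cells/well and left 5 h at 37 C/5% CO2 before pin transfer of 23 nL compound in DMSO. Fluorescence from dye bound to dead-cell DNA was read during 40 h treatment.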
A short description of assay [9]: qHTS RealTime-Glo MT Cell Viability Assay in HepG2 cells - 40 hour (AID 1224870). Also: nearly all actives have a fitted effect of over 50% in size. Also: potency is read from the fitted curve at half-maximal effect. An outline of the steps:
(§4)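 HepG2 cells (600/well) mixed with RealTime-Glo MT reagent, settled 5 h at 37 C/5% CO2 before compound addition. Nonlytic NanoLuc luminescence from viable-cell prosubstrate reduction read repeatedly during 40 h treatment at 37 C.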

Assay [10] can be described thus: A CellTox Green Cytotoxicity Assay to monitor cytotoxicity in HEK293 cells - 40 hour (AID 1224871). Also: nearly all actives have a fitted effect of over 45% in size. An outline of the steps:
as §3

Assay [11] is described as follows: qHTS RealTime-Glo MT Cell Viability Assay in HEK293 cells - 16 hour (AID 1224872). Also: nearly all actives have a fitted effect of over 50% in size. Also: potency is read from the fitted curve at half-maximal effect. An outline of the steps: as §2
Assay [12] is described as follows: qHTS RealTime-Glo MT Cell Viability Assay in HEK293 cells - 40 hour (AID 1224874). Also: nearly all actives have a fitted effect of over 50% in size. Also: potency is read from the fitted curve at half-maximal effect. The conditions noted are these: RealTime-Glo luminescence; max response: active compounds read low. The gist of the method: (§5)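 HEK293 cells mixed with RealTime-Glo reagents (NanoLuc plus cell-permeant prosubstrate) at 600 cells/well, preincubated 5 h at 37 C/5% CO2, then given 23 nL compound in DMSO. Nonlytic luminescence from viable cells was read at 0, 8, 16, 24, 32 and 40 h.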

Assay [13] in a line: A CellTox Green Cytotoxicity Assay to monitor cytotoxicity in HEK293 cells - 24 hour (AID 1224875). Also: nearly all actives have a fitted effect of over 45% in size. The gist of the method:
as §3

The nature of assay [14]: A CellTox Green Cytotoxicity Assay to monitor cytotoxicity in HepG2 cells - 16 hour (AID 1224876). Also: nearly all actives have a fitted effect of over 45% in size. Also: potency is read from the fitted curve at half-maximal effect. The gist of the method:
(§6)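 HepG2 cells were seeded together with the CellTox Green dye at 600 cells/well, left 5 h at 37 C/5% CO2, then given compounds in DMSO. Fluorescence from dye bound to dead-cell DNA was read repeatedly over 40 h of treatment at 37 C.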

The nature of assay [15]: qHTS RealTime-Glo MT Cell Viability Assay in HepG2 cells - 32 hour (AID 1224877). Also: nearly all actives have a fitted effect of over 55% in size. Also: potency is read from the fitted curve at half-maximal effect. The gist of the method: as §1
The nature of assay [16]: A CellTox Green Cytotoxicity Assay to monitor cytotoxicity in HepG2 cells - 24 hour (AID 1224878). Also: nearly all actives have a fitted effect of over 45% in size. Also: potency is read from the fitted curve at half-maximal effect. An outline of the steps: as §6
Assay [17] is described as follows: A CellTox Green Cytotoxicity Assay to monitor cytotoxicity in HepG2 cells - 40 hour (AID 1224879). Also: nearly all actives have a fitted effect of over 40% in size. Also: potency is read from the fitted curve at half-maximal effect. The gist of the method: as §6
Assay [18] in a line: qHTS RealTime-Glo MT Cell Viability Assay in HEK293 cells - 0 hour (AID 1224880). The gist of the method:
as §5

The target in assay [19] is Thyrotropin receptor (Homo sapiens) (UniProt P16473). Kind of assay: qHTS assay to identify small molecule agonists of the thyroid stimulating hormone receptor (TSHR) signaling pathway (AID 1224843; calls by dose curve; also: nearly all actives have a fitted effect of over 45% in size). The gist of the method: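 Steps: seed 800 TSHR-HEK293 cells per well; add test compound and hold 30 min at ambient temperature; dispense cAMP-d2 then anti-cAMP cryptate; incubate 1 h at ambient; measure fluorescence intensity.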
Chain of Thyrotropin receptor (Homo sapiens) (P16473 whole entry, looked up): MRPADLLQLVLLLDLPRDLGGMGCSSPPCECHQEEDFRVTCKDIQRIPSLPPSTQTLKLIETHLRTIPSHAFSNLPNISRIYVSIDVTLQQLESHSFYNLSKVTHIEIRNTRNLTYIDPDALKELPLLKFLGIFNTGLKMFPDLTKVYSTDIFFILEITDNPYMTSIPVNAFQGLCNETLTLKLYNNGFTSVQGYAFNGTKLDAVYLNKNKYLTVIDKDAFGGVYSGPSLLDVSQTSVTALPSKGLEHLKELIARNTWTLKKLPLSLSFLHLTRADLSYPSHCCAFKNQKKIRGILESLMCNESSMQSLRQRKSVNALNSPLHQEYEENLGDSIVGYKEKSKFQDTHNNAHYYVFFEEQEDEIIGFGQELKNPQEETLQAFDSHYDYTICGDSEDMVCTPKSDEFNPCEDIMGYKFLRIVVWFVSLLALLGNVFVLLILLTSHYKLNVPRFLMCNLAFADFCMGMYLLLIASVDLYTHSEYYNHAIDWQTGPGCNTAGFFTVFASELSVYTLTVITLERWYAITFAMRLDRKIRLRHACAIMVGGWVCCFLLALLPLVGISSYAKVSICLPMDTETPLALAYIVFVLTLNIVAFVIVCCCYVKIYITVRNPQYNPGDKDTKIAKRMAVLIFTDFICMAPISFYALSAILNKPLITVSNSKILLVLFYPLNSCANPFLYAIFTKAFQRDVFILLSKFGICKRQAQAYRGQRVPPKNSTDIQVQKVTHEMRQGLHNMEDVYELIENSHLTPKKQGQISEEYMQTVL

The nature of assay [20]: qHTS RealTime-Glo MT Cell Viability Assay in HepG2 cells - 8 hour (AID 1224873). Also: nearly all actives have a fitted effect of over 55% in size. Also: potency is read from the fitted curve at half-maximal effect. An outline of the steps:
as §4

The structures appear in SMILES notation. Where “and” joins values, the source holds several entries; their conditions need not be identical. Equal entries are not always repeated. A number with no mark means an inactive call. Records with an inconclusive call do not appear. Calls of active or inactive are those of the source. Unless noted, calls follow the shape of the dose curve; as a rule, active = well fitted curve in the direction sought with a large enough effect in the repeat runs; inconclusive = weak or mixed curves; inactive = no such curve, though single readings can be large; an effect the other way counts as inactive or inconclusive.
% is scaled to controls: 0 for no effect and ±100 for the full control effect.

In the case of `COc1ccc(C(Cl)=C(c2ccc(OC)cc2)c2ccc(OC)cc2)cc1`, the Potency result in [1], in assay [2], in assay [4], in assay [6], in assay [7] and in assay [8] was “inactive” each time. In addition, the Potency result in assay [9], in assay [10], in assay [11], in assay [13], in assay [14] and in [15] was “inactive” throughout. Further, the Potency result in assay [16], in assay [17] and in [18] was “inactive” in each case. For the same compound, the outcome in [3] was inactive. Also, the activity change, positive = activation was -32.5% in assay [5] (at 42.5 µM (top of the series)); -45.8% and -43.7% in assay [5] (at 92.4 µM (top of the series)). Further, the max response in assay [12] was -17.7%.

Consider `COc1ccc2cc(S(=O)(=O)N[C@H](CC(=O)N[C@H](Cc3ccc(CN4[C@H](C)CCC[C@@H]4C)cc3)C(=O)N(C)C(C)C)c3ccc4c(c3)OCO4)ccc2c1`, for which the Potency entry in assay [19], in assay [8] and in [18] was “inactive” throughout. The Potency in assay [1] was 10.4 µM (active); in assay [6], 52 µM (active); in assay [7] it was 26.1 µM (active); in assay [9] it was 52 µM (active); in assay [11], 46.3 µM (active); in assay [20] it was 52 µM (active). The Potency in [12] was 26.1 µM (active); in assay [14], 52 µM (active); in [15], 52 µM (active); in assay [16], 52 µM (active); in [17] it was 52 µM (active). The activity change, positive = activation in [5] (at 92.4 µM (top of the series)) was -76%.

As for `Cn1c(=O)c2c(ncn2C)n(C)c1=O`, the Potency result in [1], in assay [2], in assay [4], in assay [6], in assay [7] and in assay [8] was “inactive” throughout. Also, the Potency entry in [9], in assay [11], in [20], in [13], in assay [14] and in [16] was “inactive” throughout. Besides, the Potency entry in [17] and in assay [18] was “inactive” throughout. Besides, the compound was classed as inactive in assay [3]. The activity change, positive = activation in [5] (at 42.5 µM (top of the series)) is 0.592%; in [5] (at 92.4 µM (top of the series)), -33.2% and 0.518%. Further, the max response in [12] was -15% and -0.566% and 6.55%.

On to `COc1cccc(O)c1O`, for which the compound was classed as inactive in [3]. Also, the Potency entry in assay [4], in [6], in assay [8], in assay [9], in [10] and in assay [11] was “inactive” each time. Besides, the Potency result in [20], in assay [13], in assay [14], in assay [15], in assay [16] and in assay [17] was “inactive” each time. For the same compound, the Potency entry in assay [18] was “inactive”.

Consider `Nc1c(N=Nc2ccc(-c3ccc(N=Nc4cc(S(=O)(=O)O)c5ccccc5c4N)cc3)cc2)cc(S(=O)(=O)O)c2ccccc12`, for which the activity change, positive = activation in [5] (at 92.4 µM (top of the series)) was -40.2%. Also, the Potency in assay [6] is 48.9 µM (active); in assay [7], 38.9 µM (active); in [9], 48.9 µM (active); in assay [11] it was 38.9 µM (active); in [20] it was 38.9 µM (active). Also, the Potency entry in assay [8], in assay [10], in assay [13], in assay [14], in [16] and in assay [17] was “inactive” each time.
